FMDV inh: antivirals against foot and mouth disease virus. FMDV antiviral cell-based qHTS. Potency, µM (titrated, usually from 57.9 µM), actives largely listed as inhibitors. 410,000 compounds, 1.2% hits. AID 1159524; calls by dose curve; tested in HEK293T cells; note: read-out not given here; nearly all actives have a fitted effect of over 45% in size
HCV inhibitor: inhibitors of hepatitis C virus infection; Huh7.5.1 HCVcc-Cre infection, luciferase reporter, 44 h; Potency, µM (highest dose often 41.8 µM), most hits filed as inhibitors; 340,000 compounds, 3.4% hits
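Cells (1,000/well) were plated 4 h before compound, then infected with HCVcc-Cre virus (~0.5 moi). After 44 h further culture, infection was read as luciferase luminescence following a 15 min substrate incubation at room temperature.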
AmpC inh detg: AmpC beta-lactamase inhibition with detergent present; P00811; AmpC hydrolysis of nitrocefin, absorbance 480 nm, 0.01% Triton; Potency, µM (doses to about 114 µM), most hits filed as inhibitors; 370,000 compounds, 0.041% hits; AID 485294; note: nearly all actives have a fitted effect of over 25% in size
Target sequence (P00811 whole entry, looked up): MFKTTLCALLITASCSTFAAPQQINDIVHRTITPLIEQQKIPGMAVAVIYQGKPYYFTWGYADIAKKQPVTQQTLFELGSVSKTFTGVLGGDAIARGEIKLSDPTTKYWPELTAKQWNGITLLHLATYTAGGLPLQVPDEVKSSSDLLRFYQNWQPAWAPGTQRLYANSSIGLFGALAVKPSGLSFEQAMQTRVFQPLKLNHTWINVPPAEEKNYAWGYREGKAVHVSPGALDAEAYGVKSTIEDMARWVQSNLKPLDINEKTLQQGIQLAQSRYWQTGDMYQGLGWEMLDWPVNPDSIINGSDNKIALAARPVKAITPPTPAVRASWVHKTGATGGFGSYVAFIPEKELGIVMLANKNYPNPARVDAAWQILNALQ
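20 mM phosphate pH 7.0 + 0.01% (detergent screen) or 0.0001% Triton X-100; 5.3 nM AmpC reagent; cpd preinc 15 min RT; nitrocefin (800 uM stock) to start; A480 q20 s × 4 min; Activity was normalised to no-enzyme and no-compound control wells.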
AmpC no deterg: inhibitors of E. coli AmpC beta-lactamase without detergent; AmpC nitrocefin hydrolysis, absorbance 480 nm, 0.0001% Triton; AID 485341; P00811; Potency, µM (series often up to 57.1 µM), actives largely listed as inhibitors; 330,000 compounds, 0.52% hits; note: nearly all actives have a fitted effect of over 20% in size
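AmpC (5.3 nM in the dispensed reagent) in 20 mM phosphate pH 7.0 with 0.01% (detergent screen) or 0.0001% Triton X-100 was preincubated with compounds for 15 min at room temperature. Nitrocefin was then added from an 800 uM solution, and hydrolysis was followed at 480 nm.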
HCMV antiviral: blocks human cytomegalovirus replication; HFF cells, HCMV-luciferase reporter, 72 h; hits give low values; activity change, negative = inhibition, % at 57.5 µM; 410,000 compounds, 4.5% hits; in the data active = activity change below about -60%; inconclusive = no clear call, values can overlap the other calls; inactive = above about -39%
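Compounds were evaluated in HFFs infected with an HCMV luciferase reporter virus (MOI 1 PFU/cell). Luciferase in lysates collected 72 h post infection served as the replication measure.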
Hits are given with their value; n = inactive; u = inconclusive; x = no result shown; [ ] = dose if it differs, or a comment. Rows were chosen to be rich in hits. Some 7.3% of all compounds tested hit in one or more screens of this group. Unless noted, calls come from the whole dose curve; as a rule, active = well fitted curve in the direction sought with a large enough effect; inconclusive = small, poorly fitted or top-dose-only effect, or another doubt; inactive = no such curve, though single readings can be large; an effect the other way counts as inactive or inconclusive.

SMILES | FMDV inh | HCV inhibitor | AmpC inh detg | AmpC no deterg | HCMV antiviral
CC(=O)c1ccc(F)c(-c2cc(C)cc3c2OC(CNC(=O)c2ccnn2C)C3)c1 (stereo not given) | n | x | x | x | x
O=C(N[C@H]1CC[C@@]23CCCN2C(=O)CCC[C@H]3[C@H]1Cc1ccccc1)c1cccc(Cl)c1 | x | x | x | x | -65
O=C(CCS(=O)(=O)c1ccc(Cl)cc1)Nc1ccccc1Br | n | n | n | n | -97.7
CCCCOc1ccc(C(C)NC(=O)CCS(=O)(=O)Cc2ccccc2F)cc1 (stereo not given) | n | n | n | n | -66
COCC(C)NC(=S)NC(=O)c1cc(S(=O)(=O)N2CCOCC2)ccc1C (stereo not given) | n | n | n | n | u
O=C(O)c1cc(C2CC2)nn1-c1ccccc1 | n | n | n | n | n
CCCn1c2ccccc2c2cnn(CC(=O)NC(CCSC)C(=O)OC)c(=O)c21 (stereo not given) | n | x | n | x | n
CCc1ccc(NC(=O)c2cc3c([nH]c2=O)CC(C)(C)CC3=O)cc1 | n | x | n | x | n
CCN(C(=O)c1cc2c(Cl)nc3ccccc3c2s1)c1cccc(Cl)c1 | n | x | n | x | n
CC(=O)Nc1ccc(NC(=O)C(C)OC(=O)/C=C/c2cn(-c3ccccc3)nc2-c2cccnc2)cc1 (stereo not given) | u | u | n | n | -94
COc1ccccc1NS(=O)(=O)c1cc(NC(=O)CCC2CCCC2)ccc1N1CCOCC1 | n | n | n | n | -103.7
c1cncc(OC2CCN(Cc3ccc4c(c3)CN(Cc3nc5ccccc5s3)CCO4)CC2)c1 | n | x | x | x | x
COc1ccc(NC(=O)CNC(=O)c2ccc([N+](=O)[O-])cc2)cc1 | n | n | n | n | u
COc1ccc(Nc2cc(C)nc(NCc3ccccc3)n2)cc1 | u | u | n | n | u
COc1ccc(OC2CCN(C(=O)Nc3ccc(C)cc3)CC2)cc1 | n | u | n | n | n
Fc1ccc(-c2cn3cc(Cc4ccccc4)sc3n2)cc1 | 13µM | x | n | x | -66
CCc1nc2c(OCc3cc(Cl)cc(Cl)c3)cccn2c1N(C)C(=O)Nc1ccccc1OC | n | x | x | x | n
O=C(Nc1ccc(N2CCN(C(=O)c3cccs3)CC2)c(Cl)c1)c1ccco1 | n | u | n | n | n
COc1ccc(OCCOC(=O)c2cc(S(=O)(=O)N3CCOCC3)c(Cl)cc2Cl)cc1 | 40µM | u | u | n | n
CC(NC(=O)COC(=O)c1cccnc1Cl)C12CC3CC(CC(C3)C1)C2 (stereo not given) | n | n | x | n | n
CCOC(=O)CC[C@H](NC(=O)Cn1cnc2c(OCc3ccccc3)ncnc21)C(=O)OCC | n | n | x | n | n
CC(C(=O)O)N1C(=O)c2ccccc2C1=O (stereo not given) | n | n | u | n | -99.0
CCOC(=O)[C@@H]1[C@H]2COc3cc(OC)ccc3[C@@H]2N2C(=O)N(c3ccc(C(F)(F)F)cc3)C(=O)[C@]12C | n | n | n | n | n
COc1ccc(NC(=O)C2(C)CCN2Cc2ccc(C(C)C)cc2)cc1OC (stereo not given) | n | x | x | x | n
Clc1ccc(-c2nn3c(C4COc5ccccc5O4)nnc3s2)cc1 (stereo not given) | n | n | n | n | -98.9
SMILES | FMDV inh | HCV inhibitor | AmpC inh detg | AmpC no deterg | HCMV antiviral
COc1cc(OC)c2cc(C(=O)N/N=C/c3ccccc3O)[nH]c2c1 | n | 8.91µM | n | n | -95.9
CC1CCN(c2nc3c(c(=O)n(C)c(=O)n3C)n2CCSc2nc3ccccc3s2)CC1 | n | 11.2µM | n | n | n
Cc1ccc(-c2c[nH]c(=S)n2-c2ccccc2F)cc1 | n | n | n | n | -64
O=C(NC1CCCc2c1cnn2-c1cc(F)cc(F)c1)c1cc[n+]([O-])cc1 (stereo not given) | n | n | n | n | n
CCN1C/C(=C/c2cccc([N+](=O)[O-])c2)C(=O)/C(=C/c2cccc([N+](=O)[O-])c2)C1 | 3.5µM | u | n | n | -103
Cc1ccc(N=N/C(=C\O)C(=O)c2ccc(Cl)cc2)cc1 | u | 10µM | n | n | -87.1
CCc1nn2c(=O)cc(COC(=O)c3ccc(NC(=O)COc4ccc(C)cc4)cc3)nc2s1 | n | x | n | x | n
CC(C)(C)C1=CC(=O)C(=O)C(C(C)(C)C)=C1 | 28.2µM | u | n | n | x
O=C(Cn1cnc([N+](=O)[O-])c1)Nc1cc(Oc2ccc(Cl)cc2Cl)cc([N+](=O)[O-])c1 | n | 6.31µM | n | n | -73.2
c1ccc(COc2ccccc2CNC2CCCC2)cc1 | n | u | n | n[2.29 µM] | n
O=C(Nc1ccc(N2CCOCC2)c(Cl)c1)c1c(F)c(F)c(F)c(F)c1F | u | 8.9µM | n | n | n
CCCC/C(O)=C/c1nc2ccccc2[nH]c1=O | n | n | n | n | -79
c1ccc(-c2noc(-c3ccncc3)n2)nc1 | x | n | u | n | n
CCOC(=O)c1c(C)[nH]c(C)c1S(=O)(=O)N(C)CC(=O)Nc1cccc(Cl)c1C | n | x | n | x | n
C/C1=C\[C@@H](C)C/C=C/[C@H]2[C@@H]3O[C@]3(C)[C@@H](C)[C@H]3[C@H](Cc4c[nH]c5ccccc45)NC(=O)[C@]32C(=O)/C=C/C(=O)[C@@H]1O | 31.6µM | n | n | n | x
O=C1Nc2ccccc2/C1=C\C(=O)c1ccccc1 | 32µM | n | n | n | n
CCc1ccccc1NS(=O)(=O)c1ccc2[nH]cc(C(=O)NCC3CCCO3)c(=O)c2c1 (stereo not given) | n | n | n | n | n
CC(C)(C)c1ccc(OCCOc2ccc(C(C)(C)C)cc2NC=O)c(NC=O)c1 | u | 10µM | n | n | u
COc1ccc(N/C(C)=C2/C(=O)C(=O)N(CCO)C2c2ccc([N+](=O)[O-])cc2)cc1 (stereo not given) | n | n | n | n | -98.9
CCc1ccc(Nc2n[n+](-c3ccccc3)c(-c3ccc(SC)cc3)s2)cc1 | n | n | u | n | -65
Cc1onc(-c2ccccc2Cl)c1-c1nc(-c2ccccn2)no1 | n | n | n | n | n
CN(Cc1ccccc1)C(=O)Cn1ncc2c3ccccc3n(Cc3cccc(Cl)c3)c2c1=O | n | x | n | x | n
COc1cc(Cn2c(=O)oc3ccc(C)cc32)ccc1OC(C)C | u | 1.12µM | n | n | n
COC(=O)c1ccc(Oc2cc(C)nc(-n3nc(C)cc3C)n2)cc1 | n | u | n | n | -76
CCC(=O)N1CCc2cc(Br)cc(S(=O)(=O)N3CCN(c4cc(C)ccc4C)CC3)c21 | n | x | n | x | n
SMILES | FMDV inh | HCV inhibitor | AmpC inh detg | AmpC no deterg | HCMV antiviral
COC(=O)c1ccc(S(=O)(=O)N2CCCN(Cc3cccc(Br)c3F)CC2)n1C | u | u | n | n | -74.5
O=C(Nc1cc(Cl)cc(Cl)c1)c1ccc(F)c(S(=O)(=O)N2CCCC2)c1 | u | x | n | x | n
CC(C)(C)/C(O)=C/c1nc2ccccc2[nH]c1=O | n | n | n | n | n
O=C(Nc1ccc(N2CCN(C(=O)c3ccco3)CC2)c(Cl)c1)c1cccnc1 | n | u | n | n | n
CCCNC(=O)C1CCC(Cn2c(=O)c3sccc3n(CC(=O)N(CC)CC)c2=O)CC1 (stereo not given) | n | x | n | x | n
COc1ccc(C2CC(C(F)(F)F)n3nc(C(=O)NCc4cn(C)nc4C)c(Cl)c3N2)cc1 (stereo not given) | x | u | n | n | -72
CCCCCCCCCCCCCCCC(=O)Nc1ccn(C2OC(CO)C(O)C2O)c(=O)n1 (stereo not given) | n | n | x | x | -98
Fc1cccc(CNc2ncnc3cc(Cl)ccc23)c1F | u | 7.08µM | n | n | u
